# Results as given in PubChem BioAssay AID488841 (Sanford-Burnham Center for Chemical Genomics, 2010).
# The whole screen tested about 1,400 compounds, of which about 380 (27%) were called active.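 Rule for the calls: active = mean inhibition above 50% across duplicate retests at 10 µM; inactive = the rest.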 The list shows a part of the results.
# Assay: inhibition of NALP1/ASC/caspase-1 reporter signal in yeast, confirmation, NALP1 inhibitor project, S. cerevisiae, luminescence, single concentration (AID 488841);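 note: plate controls were DMSO in galactose medium for no effect and cells in plain SD medium for full effect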
# Settings: S. cerevisiae NALP1/ASC/Caspase-1 reporter, beta-gal luminescence; at 10 µM; hits give high values
row,Structure (SMILES),inhibition
1,CC(=O)Nc1ccc2nc(CN3CCC(CO)(CCc4ccccc4)CC3)ccc2c1,34.5% (inactive)
2,Cn1c2c(c(=O)n(C)c1=O)C(NC(=O)C(C)(C)C)(C(F)(F)F)C(=O)N2 (stereo not given),24.3% (inactive)
3,Cc1ccccc1Nc1cc(C)c2c(O)cccc2n1,65.8% (active)
4,COc1cccc(N2C(=O)C(O)=C(C(C)=O)C2c2ccc(OC)c(OC)c2)c1 (stereo not given),33.1% (inactive)
5,O=C(c1ccccc1)c1c2c(cc3sc4ccccc4[n+]13)-c1cccc3cccc-2c13,35.5% (inactive)
6,CC(=O)c1ccc(NC(=O)Nc2ccc(Cl)cc2)cc1,53.4% (active)
7,O=S(=O)(Nc1ccc(Oc2ncccn2)c(Cl)c1)c1ccc(F)cc1,23% (inactive)
8,CC1(C)Cc2c(c(N3CCOCC3)nc3sc4c(NCCN5CCOCC5)nnnc4c23)CS1,27.2% (inactive)
9,COc1ccc(OCCCC(=O)NCCc2ccccc2)cc1,60.8% (active)
10,CCOC(=O)c1c(C)c(C(=O)NCCCOC(C)C)c(C)n1C,26.2% (inactive)
11,CN(C)C(CNC(=O)CCCOc1ccccc1)c1ccco1 (stereo not given),30.6% (inactive)
12,c1ccc(-c2c[nH]c3[n+]2CCCCC3)cc1,26.2% (inactive)
13,CCC(C)C(=O)N1c2ccccc2C(=C2SC(C(=O)OC)=C(C(=O)OC)S2)C(=S)C1(C)C (stereo not given),40% (inactive)
14,COc1ccc(N=c2cc(-c3ccc(OC)cc3)oc3ccccc23)cc1,49.6% (inactive)
15,C/C(=N\Nc1nc2c(s1)CCCC2)c1ccccc1,29.5% (inactive)
16,CN(C)Cc1ccccc1COc1ccccc1,23.2% (inactive)
17,Cc1ccc(/C(N)=N/OC(=O)c2ccc3c(c2)OCO3)cc1,77.3% (active)
18,Cc1ccc(N2C(=O)CC(Sc3ccccc3C(=O)O)C2=O)cc1 (stereo not given),40.4% (inactive)
19,Cc1ccc(-c2cc(NC(=O)CSc3n[nH]c(N)n3)n(-c3ccccc3)n2)cc1,24.2% (inactive)
20,Cc1cc(C)c(S(=O)(=O)Nc2ccc(OCC(=O)O)cc2)c(C)c1,27.6% (inactive)
21,COc1ccc(OCC#CCNC(C)(C)C)cc1,33.4% (inactive)
22,OC(COc1ccc2c(c1)CCC2)CN1CCN(c2ccccc2F)CC1 (stereo not given),73.8% (active)
23,CCOc1cc(-c2c(C)c(C)nc(N)c2C#N)ccc1O,30.4% (inactive)
24,Cc1cc(Br)ccc1OCCn1ccnc1,43% (inactive)
25,COC(=O)COc1ccc(S(=O)(=O)NCCC2=CCCCC2)cc1Cl,28.2% (inactive)

row,Structure (SMILES),inhibition
1,O=C(/C=C/c1ccccc1)/C=C/c1ccccc1,47.8% (inactive)
2,CCCNC(=O)c1nnsc1S(=O)(=O)c1ccc(Cl)cc1,95% (active)
3,CCCCCOc1ccc(Br)cc1CSC(=N)N,57.2% (active)
4,COc1ccc(-c2nc3cnccn3c2Nc2ccc(C)cc2)cc1,38.7% (inactive)
5,O=C1c2ccsc2SCCN1Cc1c(Cl)cccc1Cl,53.7% (active)
6,COC(=O)c1ccc(C(=O)OC)c(NC(=O)CN2CCN(c3ccccc3OC)CC2)c1,38.4% (inactive)
7,CCCCCCCCCCCCCCCCn1cc[n+](CC(C)=O)c1,76.5% (active)
8,Cc1ccc2nc(N(CCCN(C)C)C(=O)c3sc4ccccc4c3Cl)sc2c1,53.6% (active)
9,COc1ccc(/C=N\NC(=O)c2cc(OCC(F)(F)F)ccc2OCC(F)(F)F)cc1,25.5% (inactive)
10,CSCc1ccc(C(=O)Nc2cc(C)cc(C)c2)cc1,76% (active)
11,CCOc1ccc(C(=O)C(CN2CCOCC2)c2ccccc2)cc1 (stereo not given),51.9% (active)
12,COCC(=O)n1nc(-c2ccc(Cl)cc2)nc1NCc1ccc(F)cc1,49.8% (inactive)
13,O=C(C(Cc1ccccc1)n1cccc1)N1CCN(c2ccccc2)CC1 (stereo not given),46% (inactive)
14,CC1CCCCN1S(=O)(=O)c1cnc(Cl)c(Br)c1 (stereo not given),68.1% (active)
15,CS(=O)(=O)c1nc(-c2ccco2)cc(C(F)(F)F)n1,81.3% (active)
16,O=C(NCCN1C(=O)S/C(=C\c2cccnc2)C1=O)c1cccc(OC(F)F)c1,39.6% (inactive)
17,CS(=O)(=O)N1CCC(C(=O)Nc2ccc3c(c2)OCO3)CC1,30.6% (inactive)
18,O=c1cc(-c2ccccc2)[nH]c2nc3ccccc3n12,39.5% (inactive)
19,CC1CCN(C(=O)/C=C/c2ccc(C(C)(C)C)cc2)CC1,54.6% (active)
20,O=C(CCSc1nc2cc(Cl)ccc2o1)N1CCOCC1,24.1% (inactive)
21,OC(CN1CCCCC1)Cn1c2ccc(Cl)cc2c2cc(Cl)ccc21 (stereo not given),52.5% (active)
22,Cc1nn(-c2ccccc2)c(Cl)c1/C=C(\C#N)C(=O)NC(C)C,55.2% (active)
23,CCCCCCCCNC(C)C(O)c1ccc(SC(C)C)cc1 (stereo not given),46.5% (inactive)
24,C/C(=N/Nc1ccc([N+](=O)[O-])cc1)c1ccc(C)cc1C,49% (inactive)
25,COc1ccc(C(=O)/C=C/c2ccc(OC)c(CN3CCOCC3)c2)cc1,63.4% (active)

row,Structure (SMILES),inhibition
1,CN(C)C(=N)c1n[nH]nc1SCc1ccccc1,19.9% (inactive)
2,O=C(/C=C/c1c[nH]c2ccccc12)c1ccccc1,80.5% (active)
3,O=C(CN1C(=O)C2C3C=CC(C3)C2C1=O)NCCc1ccccc1 (stereo not given),24.9% (inactive)
4,Cc1ccc(NC(=O)CN(C)C(=O)COc2cccc3cccnc23)cc1,25.3% (inactive)
5,COc1cccc(CN(C)CC(=O)Nc2cccc(S(N)(=O)=O)c2)c1OC,33.9% (inactive)
6,CC1(C)CC(=O)C2=C(C1)OC(N)=C([N+](=O)[O-])C2c1cccs1 (stereo not given),42.5% (inactive)
7,N#Cc1ccc(-c2ccc(Cl)cc2)nc1SCC(=O)c1cccc(Cl)c1,26.4% (inactive)
8,Oc1c(CN2CCCCC2)cc(Br)c2cccnc12,26.2% (inactive)
9,CC(C)C(NC(=O)CN1C(=O)c2ccccc2S1(=O)=O)C(C)C,21.5% (inactive)
10,CCN(CC)c1ccc(/C=N/OC(C)C(=O)Nc2ccc(C)cc2)cc1 (stereo not given),41% (inactive)
11,Cn1cc(S(=O)(=O)N2CCN(c3cccc(C(F)(F)F)c3)CC2)c(=O)n(C)c1=O,7.85% (inactive)
12,Cc1cccc(/C(N)=N/OC(=O)c2ccc3c(c2)OCO3)c1,54.1% (active)
13,COc1cc(/C=C/C(=O)Nc2ccc(C)cc2)cc(OC)c1OC,33.6% (inactive)
14,CCOc1ccc(NC(=O)/C=C/c2ccccc2)c([N+](=O)[O-])c1,31.1% (inactive)
15,CN(C)c1ccc(/C=C/c2ccc3ccccc3[n+]2C)cc1,85.5% (active)
16,NC(=NCCc1ccc(Cl)cc1)NS(=O)(=O)c1ccc(F)cc1,23.1% (inactive)
17,CC(=O)/C=C/n1c(=S)oc2ccccc21,6.85% (inactive)
18,Cc1cc(Nc2ccccc2)nn1C(=O)c1ccccc1,44.5% (inactive)
19,C/C(=N\NC(=O)Cc1csc(N2CCOCC2)n1)c1ccccc1,24.6% (inactive)
20,Cc1cc(NC(=O)/C=C/c2ccccc2Cl)no1,46.5% (inactive)
21,O=C(CN(Cc1ccccc1)S(=O)(=O)c1ccc(S(=O)(=O)N2CCOCC2)cc1)Nc1ccccc1,27.6% (inactive)
22,CN(CC(=O)NC(=O)NCc1ccccc1)Cc1cccc(Cl)c1Cl,32.5% (inactive)
23,O=S(=O)(Nc1cccnc1)c1cccs1,26.2% (inactive)
24,CCN1CCN(C(=S)Nc2ccc(Cl)c(Cl)c2)CC1,37% (inactive)
25,CC(=O)N1N=C(c2ccc3ccccc3c2)OC1(C)C,77.3% (active)

row,Structure (SMILES),inhibition
1,CNC(=O)c1ccsc1NC(=O)c1sc2ccccc2c1Cl,33.5% (inactive)
2,Cc1ccc(-n2c(Cl)c(Cl)nc(Cl)c2=O)cc1,100% (active)
3,O=C(Nc1ccc2oc(-c3ccccc3)nc2c1)c1ccco1,86.7% (active)
4,CCN(CC)S(=O)(=O)c1cccc(C(=O)Oc2cccc(NC(=O)c3cccs3)c2)c1,36% (inactive)
5,CSc1ccc(/C=C/C(=O)c2ccc(NC(C)=O)cc2)cc1,51% (active)
6,O=C(Nc1cc(N2CCOCC2)ncn1)NC1(C(F)(F)F)Oc2ccc(Cl)cc2O1 (stereo not given),30.7% (inactive)
7,COc1cc(/C=N/n2cnnc2)ccc1OCc1ccc(C)cc1,50.9% (active)
8,CN(C)CCCN(C(=O)c1sc2ccccc2c1Cl)c1nc2ccc(F)cc2s1,45.3% (inactive)
9,CCOC(=O)Nc1ccc2c(C)cc(=O)oc2c1,41.3% (inactive)
10,Cc1cc(C)cc(OCc2nnc(SCC(=O)OC(C)C)o2)c1,47% (inactive)
11,CN(C)CCCN(C(=O)c1ccc2c(c1)CCCC2)c1nc2ccc(Cl)cc2s1,78.2% (active)
12,COC(=O)c1c(NC(=O)C2CCCO2)sc2c1CCC2 (stereo not given),39.9% (inactive)
13,COc1ccc(OCC(=O)NC(=S)N2CCCc3ccccc32)cc1,28.5% (inactive)
14,CCOc1ccc(NC(=O)c2cc3c(C)nc4ccccc4c3o2)cc1,17.3% (inactive)
15,N#Cc1ccc(Oc2nc(Nc3ccc(F)cc3)nc(N3CCCC3)n2)cc1,29.6% (inactive)
16,CCN(CC)c1ccc(N=Cc2ccc([N+](=O)[O-])o2)cc1,64.2% (active)
17,CCC(C)c1ccc(OCCn2ccnc2)cc1 (stereo not given),58.6% (active)
18,OCCCN=c1cc(-c2ccccc2)oc2ccc(Cl)cc12,43.6% (inactive)
19,CCn1ncc(C(=O)Nc2cccc(Cl)c2)c1C,53.8% (active)
20,COc1cc(Br)cc(C=Nc2cccc(C(F)(F)F)c2)c1O,11.4% (inactive)
21,CCCc1nc2ccc(NC(=O)c3ccco3)cc2c(=O)n1Cc1ccccc1Cl,27% (inactive)
22,CC(OC(=O)Cc1c(F)cccc1Cl)C(=O)NCCC1=CCCCC1 (stereo not given),46.2% (inactive)
23,Cc1cc(C)cc(C(=O)OCC(=O)NCCNC(=O)COC(=O)c2cc(C)cc(C)c2)c1,31.4% (inactive)
24,CN1c2ccccc2Sc2cc(N)ccc21,94% (active)
25,O=C(Cc1ccc([N+](=O)[O-])cc1)c1ccc(O)cc1O,39% (inactive)
